PubChem BioAssay (NCI)
Where “and” joins values, the source holds several entries; their conditions need not be identical. Identical values can stand only once. About 79,000 compounds went through this panel and 15% of them were active in at least one assay; those are over-represented in the sample as a whole. Some structures have more than one record in an assay (separate samples or runs), and their calls can disagree. Calls of active or inactive are those of the source. No stated cut-off is given here; in the data, active means growth inhibition above about 70%; inactive means the rest.

Columns and labels:
[1] = NCI Yeast Anticancer Drug Screen. Data for the wt1 strain (AID 149);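 further: 0% = growth of vehicle-treated wt1 cultures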; conditions: S. cerevisiae wt1 strain (SPY 50644) growth inhibition, stronger effect = higher value
Summary of the method: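 Readout: yeast growth inhibition, normalised to vehicle controls, in the wt1 strain exposed to test compounds.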

[2] = NCI Yeast Anticancer Drug Screen. Data for the rad50EPP+ strain (AID 151);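 further: 0% = growth of vehicle-treated control cultures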; conditions: S. cerevisiae rad50 mutant strain, stronger effect = higher value
Summary of the method: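 Strain rad50EPP+; compound exposure; % growth inhibition vs vehicle.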

[3] = NCI Yeast Anticancer Drug Screen. Data for the mgt1 strain (AID 153); conditions: S. cerevisiae mgt1 mutant growth inhibition, stronger effect = higher value
Summary of the method: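 Read-out: yeast growth inhibition vs vehicle control. Strain mgt1, drawn from a panel altered in DNA damage repair or cell cycle control.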

[4] = NCI Yeast Anticancer Drug Screen. Data for the rad50 strain (AID 155);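 further: 0% = growth of vehicle-only cultures of the same strain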; conditions: S. cerevisiae rad50 strain growth inhibition, stronger effect = higher value
Summary of the method: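 Compounds were tested on a yeast strain with an engineered DNA damage repair alteration; the reported value is growth inhibition normalised to vehicle treatment.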

[5] = NCI Yeast Anticancer Drug Screen. Data for the mec2-1 strain (AID 157); conditions: S. cerevisiae mec2-1 strain, stronger effect = higher value
Summary of the method: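 Cells of the genetically defined mec2-1 yeast strain are incubated with test compound. Inhibition of growth is calculated against vehicle-treated controls.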

[6] = NCI Yeast Anticancer Drug Screen. Data for the rad14 strain (AID 159);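 further: 0% = growth of vehicle-treated control cultures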; conditions: S. cerevisiae rad14 strain growth inhibition, stronger effect = higher value
Summary of the method: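 Compound-treated yeast with a defined DNA-repair lesion; growth inhibition normalised to vehicle-treated cultures.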

[7] = NCI Yeast Anticancer Drug Screen. Data for the sgs1 mgt1 strain (AID 161);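 further: 0% = growth of cultures given vehicle only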; conditions: S. cerevisiae sgs1 mgt1 strain, stronger effect = higher value
Summary of the method: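 Read-out: growth inhibition vs vehicle controls. Cells: mutant yeast strain deficient in DNA damage repair.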

[8] = NCI Yeast Anticancer Drug Screen. Data for the cln2 rad14 strain (AID 165);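 further: 0% = growth equal to vehicle treated cultures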; conditions: S. cerevisiae cln2 rad14 strain, stronger effect = higher value
Summary of the method: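 The screen exposed genetically defined yeast (cln2 rad14) to test compounds and scored growth inhibition relative to vehicle-treated controls.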

[9] = NCI Yeast Anticancer Drug Screen. Data for the bub3 strain (AID 167); conditions: S. cerevisiae bub3 mutant strain, stronger effect = higher value
Summary of the method: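 Growth of a checkpoint-deficient yeast mutant is measured after compound exposure. Values represent inhibition relative to vehicle.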

[10] = NCI Yeast Anticancer Drug Screen. Data for the wt2 strain (AID 169);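 further: 0% = growth of vehicle-treated yeast cultures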; conditions: S. cerevisiae wt2 strain growth inhibition, stronger effect = higher value
Summary of the method: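 Steps: yeast strain treated with compound; growth recorded; inhibition calculated relative to cultures given vehicle alone.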

[11] = NCI Yeast Anticancer Drug Screen. Data for the mlh1 strain (AID 171);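 further: 0% = growth of vehicle-treated control cultures of the same strain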; conditions: S. cerevisiae mlh1 strain growth inhibition, stronger effect = higher value
Summary of the method: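 Yeast screen: mutant strain plus compound, growth scored against vehicle control wells.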

[12] = NCI Yeast Anticancer Drug Screen. Data for the sgs1 strain (AID 173);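 further: 0% = growth of vehicle-only control cultures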; conditions: S. cerevisiae sgs1 mutant, stronger effect = higher value
Summary of the method: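 Inhibition of yeast growth served as the measure. The mutant strain was treated with each compound, and growth was normalised to cultures receiving vehicle alone.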

[13] = NCI Yeast Anticancer Drug Screen. Data for the mlh1 rad18 strain (AID 175); conditions: S. cerevisiae mlh1 rad18 strain growth inhibition, stronger effect = higher value
Summary of the method: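 Compound-treated yeast growth, normalised to vehicle controls. Strain bears defined DNA repair mutations.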

[14] = NCI Yeast Anticancer Drug Screen. Data for the rad18 strain (AID 177); conditions: S. cerevisiae rad18 mutant growth inhibition, stronger effect = higher value
Summary of the method: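 Inhibition values reflect reduced yeast growth compared with vehicle-treated controls, using a strain engineered with a DNA damage repair defect.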

[15] = NCI Yeast Anticancer Drug Screen. Data for the CLN2oe strain (AID 163);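 further: 0% = growth of vehicle-only control cultures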; conditions: S. cerevisiae CLN2oe strain, stronger effect = higher value
Summary of the method: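 Strain altered in cell-cycle control, incubated with compound; growth compared to solvent-treated controls.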

[16] = at 5.0 µM (retest, dose inferred, filed as 0.5)
[17] = at 50.0 µM (retest, dose inferred, filed as 5.0)

Measured: growth inhibition

Cc1cnc(/C=N\NC(N)=S)c2cccc(N)c12
inactive: [1]; at 1.2 µM -63% | [1]; at 3.7 µM -49% | [1]; at 11.0 µM -36% | [1]; at 33.0 µM 58% | [2]; at 1.2 µM -68% | [2]; at 3.7 µM -57% | [2]; at 11.0 µM -45% | [2]; at 33.0 µM -38% | [2]; at 100.0 µM -4% | [3]; at 1.2 µM -78% | [3]; at 3.7 µM -69% | [3]; at 11.0 µM -12% | [3]; at 33.0 µM 43% | [4]; at 1.2 µM -81% | [4]; at 3.7 µM -43% | [4]; [16] 13% and 15% | [4]; at 11.0 µM -69% | [4]; at 33.0 µM 28% | [4]; at 50.0 µM 62.3% and 60% | [5]; at 1.2 µM -19% | [5]; at 3.7 µM -48% | [5]; [16] 7% and 21% | [5]; at 11.0 µM 13% | [6]; at 1.2 µM -92% | [6]; at 3.7 µM -75% | [6]; at 11.0 µM -35% | [6]; at 33.0 µM 45% | [7]; [16] 16% and 8% | [7]; at 50.0 µM 61.1% and 63% | [8]; [16] -8% and 9% | [8]; [17] 66% and -55% | [9]; at 1.2 µM -69% | [9]; at 3.7 µM -60% | [9]; [16] 15% and 9% | [9]; at 11.0 µM -50% | [9]; at 33.0 µM 25% | [10]; at 1.2 µM -73% | [10]; at 3.7 µM -48% | [10]; at 11.0 µM 5% | [10]; at 33.0 µM 56% | [11]; at 1.2 µM -75% | [11]; at 3.7 µM -79% | [11]; at 11.0 µM -43% | [11]; at 33.0 µM 27% | [12]; at 1.2 µM -39% | [12]; at 3.7 µM -42% | [12]; at 11.0 µM -13% | [12]; at 33.0 µM 49% | [13]; [16] 17% and 23% | [14]; at 1.2 µM -144% | [14]; at 3.7 µM -115% | [14]; at 11.0 µM -88% | [14]; at 33.0 µM 25%
83% (active) and 30% (inactive): [7]; [17]
74% (active) and 60% (inactive): [5]; at 50.0 µM
48.4% (inactive) and 75.1% (active): [9]; at 50.0 µM
active: [1]; at 100.0 µM 90% | [3]; at 100.0 µM 84% | [4]; [17] 80% and 71% | [4]; at 100.0 µM 83% | [5]; at 33.0 µM 82% | [5]; [17] 87% and 86% | [5]; at 100.0 µM 94% | [6]; at 100.0 µM 91% | [9]; at 100.0 µM 80% | [10]; at 100.0 µM 91% | [11]; at 100.0 µM 87% | [12]; at 100.0 µM 94% | [13]; [17] 85% and 82% | [13]; at 50.0 µM 75.2% and 89% | [14]; at 100.0 µM 85%
87% (active) and -11% (inactive): [9]; [17]
42.1% (inactive) and 70% (active): [8]; at 50.0 µM

O=[N+]([O-])c1cccc2nc3ccccc3c(NCCC[N+]3([O-])CCOCC3)c12
active: [1]; at 100.0 µM 87% | [2]; at 33.0 µM 79% | [2]; at 100.0 µM 92% | [3]; at 100.0 µM 85% | [4]; at 11.0 µM 88% | [4]; at 33.0 µM 94% | [4]; [17] 92% | [4]; at 50.0 µM 83.4% | [4]; at 100.0 µM 95% | [5]; at 11.0 µM 89% | [5]; at 33.0 µM 97% | [5]; [17] 98% | [5]; at 50.0 µM 82.8% | [5]; at 100.0 µM 97% | [6]; at 3.7 µM 87% | [6]; at 11.0 µM 96% | [6]; at 33.0 µM 98% | [6]; at 100.0 µM 97% | [15]; at 100.0 µM 91% | [8]; [16] 86% | [8]; [17] 98% | [8]; at 50.0 µM 94.6% | [9]; [17] 75% | [9]; at 100.0 µM 84% | [10]; at 100.0 µM 93% | [11]; at 100.0 µM 92% | [12]; at 3.7 µM 79% | [12]; at 11.0 µM 85% | [12]; at 33.0 µM 89% | [12]; at 100.0 µM 93% | [13]; [16] 71% | [13]; [17] 98% | [13]; at 50.0 µM 94.5% | [14]; at 1.2 µM 95% | [14]; at 3.7 µM 95% | [14]; at 11.0 µM 96% | [14]; at 33.0 µM 97% | [14]; at 100.0 µM 95%
inactive: [1]; at 1.2 µM -78% | [1]; at 3.7 µM 5% | [1]; at 11.0 µM 16% | [1]; at 33.0 µM 47% | [2]; at 1.2 µM 6% | [2]; at 3.7 µM 19% | [2]; at 11.0 µM 42% | [3]; at 1.2 µM 1% | [3]; at 3.7 µM 5% | [3]; at 11.0 µM 17% | [3]; at 33.0 µM 55% | [4]; at 1.2 µM 37% | [4]; at 3.7 µM 65% | [4]; [16] 37% | [5]; at 1.2 µM 7% | [5]; at 3.7 µM 41% | [5]; [16] 9% | [6]; at 1.2 µM 38% | [15]; at 1.2 µM -15% | [15]; at 3.7 µM -13% | [15]; at 11.0 µM 10% | [15]; at 33.0 µM 55% | [9]; at 1.2 µM -9% | [9]; at 3.7 µM -13% | [9]; [16] -6% | [9]; at 11.0 µM -9% | [9]; at 33.0 µM 14% | [9]; at 50.0 µM 34.4% | [10]; at 1.2 µM -3% | [10]; at 3.7 µM -1% | [10]; at 11.0 µM 3% | [10]; at 33.0 µM 34% | [11]; at 1.2 µM 1% | [11]; at 3.7 µM 5% | [11]; at 11.0 µM 21% | [11]; at 33.0 µM 62% | [12]; at 1.2 µM 63%

O=C(c1c(F)c(F)c(F)c(F)c1F)c1c(F)c(F)c(F)c(F)c1F
active: [1]; at 11.0 µM 95% | [1]; at 33.0 µM 99% | [1]; at 100.0 µM 99% | [2]; at 11.0 µM 94% | [2]; at 33.0 µM 96% | [2]; at 100.0 µM 92% | [3]; at 11.0 µM 98% | [3]; at 33.0 µM 99% | [3]; at 100.0 µM 99% | [4]; [16] 79% | [4]; at 11.0 µM 95% | [4]; at 33.0 µM 96% | [4]; [17] 97% | [4]; at 50.0 µM 84.6% | [4]; at 100.0 µM 95% | [5]; at 3.7 µM 77% | [5]; at 11.0 µM 99% | [5]; at 33.0 µM 100% | [5]; [17] 99% | [5]; at 50.0 µM 87.5% | [5]; at 100.0 µM 99% | [6]; at 11.0 µM 98% | [6]; at 33.0 µM 99% | [6]; at 100.0 µM 99% | [7]; [17] 74% | [7]; at 50.0 µM 76.7% | [15]; at 3.7 µM 72% | [15]; at 11.0 µM 98% | [15]; at 33.0 µM 99% | [15]; at 100.0 µM 97% | [8]; [17] 70% | [8]; at 50.0 µM 85.7% | [10]; at 11.0 µM 98% | [10]; at 33.0 µM 99% | [10]; at 100.0 µM 98% | [12]; at 3.7 µM 72% | [12]; at 11.0 µM 96% | [12]; at 33.0 µM 97% | [12]; at 100.0 µM 95% | [13]; [17] 88% | [14]; at 11.0 µM 92% | [14]; at 33.0 µM 96% | [14]; at 100.0 µM 93%
inactive: [1]; at 1.2 µM 3% | [1]; at 3.7 µM 49% | [2]; at 1.2 µM 30% | [2]; at 3.7 µM 60% | [3]; at 1.2 µM 24% | [3]; at 3.7 µM 59% | [4]; at 1.2 µM 27% | [4]; at 3.7 µM 59% | [5]; at 1.2 µM 36% | [5]; [16] 61% | [6]; at 1.2 µM 10% | [6]; at 3.7 µM 55% | [7]; [16] 15% | [15]; at 1.2 µM 4% | [8]; [16] 38% | [10]; at 1.2 µM 16% | [10]; at 3.7 µM 52% | [12]; at 1.2 µM 39% | [13]; [16] 45% | [13]; at 50.0 µM 67.3% | [14]; at 1.2 µM 28% | [14]; at 3.7 µM 56%
